Data reported in PubChem BioAssay (Tox21).
Inconclusive results are not listed. Active and inactive are the calls of the source. Calls follow the shape of the full dose curve.

biological target: Progesterone receptor (Homo sapiens) (UniProt P06401); assay: qHTS assay to identify small molecule agonists of the progesterone receptor (PR) signaling pathway (AID 1346784); conditions: PR-UAS-bla HEK293T, beta-lactamase FRET ratio, 16 h; series mostly up to 92.4 µM; also: nearly all actives have a fitted effect of over 30% in size
Description: U.S. Tox21 Program National Center for Advancing Translational Sciences [NCATS] NIH Chemical Genomics Center [NCGC] U.S. Environmental Protection Agency [EPA] National Institutes of Environmental Health Sciences [NIEHS] National Toxicology Program [NTP] U.S. Food and Drug Administration [FDA] […] Endocrine disrupting chemicals (EDCs) and their interactions with steroid hormone receptors like PR causes disruption of normal endocrine function. To identify the compounds that activate PR signaling, a PR-UAS-bla GripTite cell line i.e. PR-UAS-bla HEK 293T (Invitrogen, Carlsbad, CA, USA) containing a beta-lactamase reporter gene under the control of an Upstream Activator Sequence (UAS) was used to screen Tox21 10K compound library.
Tox21 Assay Protocol Summary: PR-UAS-bla HEK 293T cells were dispensed at 3,000 cells/5 uL of assay medium containing 2% charcoal stripped FBS per well into black wall/clear-bottom 1536-well plates using a Multidrop Combi (ThermoFisher Scientific, Waltham, MA) dispenser. After the assay plates were incubated at a 37C and 5% CO2 for 6hr, 23 nL of compounds dissolved in DMSO, positive controls or DMSO only was transferred to the assay plate by a Pintool station (Kalypsys, San Diego, CA). The plates were incubated at 37C and 5% CO2 for 16hr. Then 1 uL of LiveBLAzer B/G FRET substrate was added using a BioRAPTR FRD (Flying Reagent Dispenser, Aurora Discovery, San Diego, CA). After the plates were incubated at room temperature for 2 hours, fluorescence intensity was measured by an Envision plate reader (PerkinElmer, Shelton, CT).

Sequence of Progesterone receptor (Homo sapiens) (P06401 whole entry, looked up): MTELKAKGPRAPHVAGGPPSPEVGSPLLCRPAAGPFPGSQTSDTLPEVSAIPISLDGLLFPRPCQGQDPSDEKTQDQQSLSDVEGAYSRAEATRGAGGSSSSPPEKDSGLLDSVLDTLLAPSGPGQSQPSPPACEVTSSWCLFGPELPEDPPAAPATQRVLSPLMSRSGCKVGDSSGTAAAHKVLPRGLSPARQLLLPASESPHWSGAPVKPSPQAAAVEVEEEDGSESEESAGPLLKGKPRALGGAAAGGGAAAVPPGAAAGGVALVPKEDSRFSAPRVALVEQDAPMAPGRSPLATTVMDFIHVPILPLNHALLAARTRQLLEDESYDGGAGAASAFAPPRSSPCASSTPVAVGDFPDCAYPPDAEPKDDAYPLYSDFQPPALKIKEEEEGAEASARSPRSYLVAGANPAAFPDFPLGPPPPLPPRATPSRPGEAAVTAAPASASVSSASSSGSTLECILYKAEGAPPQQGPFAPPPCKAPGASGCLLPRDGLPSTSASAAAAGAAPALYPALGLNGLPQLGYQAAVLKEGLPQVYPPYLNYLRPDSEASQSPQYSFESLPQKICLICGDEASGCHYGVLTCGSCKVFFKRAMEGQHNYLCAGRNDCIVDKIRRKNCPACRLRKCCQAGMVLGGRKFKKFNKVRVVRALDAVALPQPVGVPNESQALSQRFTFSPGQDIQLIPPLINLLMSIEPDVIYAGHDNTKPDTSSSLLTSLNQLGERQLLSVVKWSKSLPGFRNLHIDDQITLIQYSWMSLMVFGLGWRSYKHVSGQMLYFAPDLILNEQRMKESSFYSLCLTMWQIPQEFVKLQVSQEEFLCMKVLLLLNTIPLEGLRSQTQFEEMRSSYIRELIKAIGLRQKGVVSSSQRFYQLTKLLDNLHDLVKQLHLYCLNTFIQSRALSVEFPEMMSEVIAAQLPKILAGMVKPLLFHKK

Row | SMILES | outcome
1 | COC(=O)c1ccccc1N | inactive
2 | Cc1ccccc1O | inactive
3 | c1ccc2c(c1)Oc1ccccc1O2 | inactive
4 | Clc1ccccc1Cl | inactive
5 | COC(=O)NS(=O)(=O)c1ccc(N)cc1 | inactive
6 | CC(NC(C)(C)C)C(=O)c1cccc(Cl)c1 (stereo not given) | inactive
7 | O=[N+]([O-])c1ccccc1 | inactive
8 | CC1C=[C-]C=C1.[C-]#[O+].[C-]#[O+].[C-]#[O+].[Mn] | inactive
9 | CC(Oc1ccc(Cl)cc1Cl)C(=O)O (stereo not given) | inactive
10 | CC(Br)C(=O)O (stereo not given) | inactive
11 | OC(O)C(Cl)(Cl)Cl | inactive
12 | O=c1[nH]c(=O)[nH]c(=O)[nH]1 | inactive
13 | CCCCN(CCCC)SN(C)C(=O)Oc1cccc2c1OC(C)(C)C2 | inactive
14 | CCOP(=S)(OCC)Oc1cnc2ccccc2n1 | inactive
15 | Nc1ccccc1C(=O)O | inactive
16 | Cc1ccc(N)cc1N | inactive
17 | Clc1cccc(Cl)c1Cl | inactive
18 | CC(C)N1C(=O)c2ccccc2NS1(=O)=O | inactive
19 | CON(C)C(=O)Nc1ccc(Cl)c(Cl)c1 | inactive
20 | O=S(=O)(c1ccc(Cl)cc1)c1cc(Cl)c(Cl)cc1Cl | inactive

Row | SMILES | outcome
21 | CCCCN(CC)C(=O)SCCC | inactive
22 | Clc1ccc(Cl)cc1 | inactive
23 | O=c1ccc(=O)[nH][nH]1 | inactive
24 | CC(C)(C)C(O)(CCc1ccc(Cl)cc1)Cn1cncn1 (stereo not given) | inactive
25 | C1CC2OC2CC1C1CO1 (stereo not given) | inactive
26 | Cc1ccc(N)cc1Cl | inactive
27 | O=C(O)c1ccccn1 | inactive
28 | Cc1cc(Cl)ccc1O | inactive
29 | O=[N+]([O-])c1ccc(Oc2ccc(Cl)cc2Cl)cc1 | inactive
30 | C1CN2CCN1CC2 | inactive
31 | CC(C)(Cl)Cl | inactive
32 | CCCCCOC(=O)c1ccccc1C(=O)OCCCCC | inactive
33 | O=C(NC(=O)c1c(F)cccc1F)Nc1cc(Cl)c(OC(F)(F)C(F)C(F)(F)F)cc1Cl (stereo not given) | inactive
34 | CC1OC(C)OC(C)O1 (stereo not given) | inactive
35 | Nc1ccc(Cc2ccc(N)cc2)cc1 | inactive
36 | c1ccc(OP(Oc2ccccc2)Oc2ccccc2)cc1 | inactive
37 | CCCC1COC(Cn2cncn2)(c2ccc(Cl)cc2Cl)O1 (stereo not given) | inactive
38 | CC(C)(C)OOC(C)(C)C | inactive
39 | CCCN(CCC)c1c([N+](=O)[O-])cc(C(F)(F)F)cc1[N+](=O)[O-] | inactive
40 | O=c1n(Cl)c(=O)n(Cl)c(=O)n1Cl | inactive
